Test results reported in the supplement of paper PMC12340641.
Structures can show the parent of a compound that is named as a salt.

test system: HEK293FT dCK*-IKZF1; test: relative growth recovery (pomalidomide 10 uM = 100%, DMSO = 0%); higher = more growth rescue (IKZF1 fusion degradation); conditions: compound concentration: 5 uM; AraC concentration: 0.3 uM; overnight pretreatment + 4 days AraC
Procedure, shortened: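 Means of duplicates from different days are given for growth recovery, normalised per plate against a reference degrader and vehicle. The reference degrader set the 100% level and vehicle the 0% level. HEK293FT cells stably expressing a deoxycytidine kinase–IKZF1 fusion (300/well, 384-well) received 5 μM compound 2 h after seeding and, after overnight at 37 °C, 0.3 μM of a nucleoside suicide substrate plus medium for 4 days. Nuclei stained with Hoechst 33342 were then counted by whole-well imaging on day 5.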

Point of comparison: `CSc1ccc2c(c1)N(CCC1CCCCN1C)c1ccccc1S2` (centres undefined) [Thioridazine HCl], relative growth recovery -2.37%. Against it:
- c1cncc(CN2CCC(n3ncc4c(N5CCOCC5)nc(-c5ccc6[nH]ccc6c5)nc43)CC2)c1 — lower, -11.3%
- CCN(CC)CCNc1ccc(CO)c2sc3ccccc3c(=O)c12 [Hycanthone] — lower, -12.3%
- C[C@H](NCc1ccc(OCc2ccccc2F)cc1)C(N)=O [priralfinamide] — lower, -2.81%
- CCC1(O)CC2CN(CCc3c([nH]c4ccccc34)[C@@](C(=O)OC)(c3cc4c(cc3OC)N(C=O)C3[C@]45CCN4CC=C[C@@](CC)([C@@H](OC(C)=O)[C@]3(O)C(=O)OC)[C@H]45)C2)C1 (some centres undefined) [Vincristine sulfate] — lower, -11.8%
- C=C1CCC2[C@](C)(CO)[C@H](O)CC[C@@]2(C)[C@@H]1C/C=C1/C(=O)OC[C@H]1O (some centres undefined) [Andrographolide] — lower, -5.34%
- CC(C)/N=c1/cc2n(-c3ccc(Cl)cc3)c3ccccc3nc-2cc1Nc1ccc(Cl)cc1 [Clofazimine] — higher, -0.03%
- NC(=O)N/N=C/c1ccc(Oc2ccc(F)cc2)cc1 — higher, -1.07%
- CCCCCNC(=N)N/N=C/c1c[nH]c2ccc(OC)cc12 — higher, -2.16%
- CCN(CC)CCOc1ccccc1C(=O)CCc1ccccc1 [etafenone] — higher, -1.08%
- Oc1cc(O)cc(/C=C/c2ccc(O)c(O)c2)c1 [piceatannol] — lower, -2.98%
- CCOc1ccc2nc3cc(N)ccc3c(N)c2c1 — lower, -6.36%
- Nc1ccc(/N=N/c2ccccc2)c(N)n1 — higher, -1.03%
- CCOC(=O)Nc1ccc2c(c1)N(C(=O)CCN1CCOCC1)c1ccccc1S2 [moracizine] — higher, -0.545%
